According to paper PMC7862700, “An all-to-all approach to the identification of sequence-specific readers for epigenetic DNA modifications on cytosine”:

What was measured:
Experiment in all cases: DAPPL (digital affinity profiling via proximity ligation, sequencing); 10 mM Tris-HCl pH 7.5, 50 mM NaCl, 1 mM DTT, 4% glycerol, room temperature, 30 min; GST-TFs on glutathione beads, 16-mer random dsDNA library, 0.1% formaldehyde crosslink after washing; high values mean tight binding
[1] = target: T1, FEV (Homo sapiens, UniProt Q99581 1-238); conditions: protein: recombinant; tags: N-terminal GST; dsDNA, one strand shown
T1 sequence: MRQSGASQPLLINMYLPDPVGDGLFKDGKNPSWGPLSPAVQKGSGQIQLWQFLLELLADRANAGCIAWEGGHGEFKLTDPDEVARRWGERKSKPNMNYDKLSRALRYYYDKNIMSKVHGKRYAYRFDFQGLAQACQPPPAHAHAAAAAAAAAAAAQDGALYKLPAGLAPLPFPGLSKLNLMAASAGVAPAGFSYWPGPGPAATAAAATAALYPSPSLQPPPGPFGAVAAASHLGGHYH
Method in brief: (§1)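 Yeast served to express human transcription factors as GST fusions, which were then captured on glutathione beads and labelled with DNA barcodes. Pooled with a tag-only sample, they were incubated with 200 nmole of a 16-mer random double-stranded DNA library for 30 min at room temperature in Tris/NaCl/DTT/glycerol buffer, washed, crosslinked with 0.1% formaldehyde, ligated by proximity, amplified by PCR and sequenced. Dividing each hexamer's read frequency for a factor by its frequency for the tag-only sample gives the binding signal.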

[2] = target: ETV5 (Homo sapiens, UniProt P41161 1-510); conditions: protein: recombinant; tags: N-terminal GST; dsDNA, one strand shown
Chain of ETV5 (P41161 whole entry): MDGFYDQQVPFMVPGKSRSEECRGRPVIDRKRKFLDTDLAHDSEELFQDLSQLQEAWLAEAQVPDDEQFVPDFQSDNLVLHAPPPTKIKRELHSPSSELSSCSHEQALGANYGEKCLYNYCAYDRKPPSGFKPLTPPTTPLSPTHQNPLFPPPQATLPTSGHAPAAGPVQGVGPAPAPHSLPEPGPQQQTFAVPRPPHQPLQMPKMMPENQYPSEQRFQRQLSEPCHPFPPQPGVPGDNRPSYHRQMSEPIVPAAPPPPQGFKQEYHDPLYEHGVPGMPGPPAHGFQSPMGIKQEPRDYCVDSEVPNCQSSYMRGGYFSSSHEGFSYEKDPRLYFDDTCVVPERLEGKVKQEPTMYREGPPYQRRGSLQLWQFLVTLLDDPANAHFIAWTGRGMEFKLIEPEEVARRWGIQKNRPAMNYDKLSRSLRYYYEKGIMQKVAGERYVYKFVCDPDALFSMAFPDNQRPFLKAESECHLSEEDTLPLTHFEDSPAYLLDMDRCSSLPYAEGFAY
Method in brief: as §1

[3] = target: HSF1 (Homo sapiens, UniProt Q00613 1-529); conditions: protein: recombinant; tags: N-terminal GST; chain copies: 3; dsDNA, one strand shown
Chain of HSF1 (Q00613 whole entry): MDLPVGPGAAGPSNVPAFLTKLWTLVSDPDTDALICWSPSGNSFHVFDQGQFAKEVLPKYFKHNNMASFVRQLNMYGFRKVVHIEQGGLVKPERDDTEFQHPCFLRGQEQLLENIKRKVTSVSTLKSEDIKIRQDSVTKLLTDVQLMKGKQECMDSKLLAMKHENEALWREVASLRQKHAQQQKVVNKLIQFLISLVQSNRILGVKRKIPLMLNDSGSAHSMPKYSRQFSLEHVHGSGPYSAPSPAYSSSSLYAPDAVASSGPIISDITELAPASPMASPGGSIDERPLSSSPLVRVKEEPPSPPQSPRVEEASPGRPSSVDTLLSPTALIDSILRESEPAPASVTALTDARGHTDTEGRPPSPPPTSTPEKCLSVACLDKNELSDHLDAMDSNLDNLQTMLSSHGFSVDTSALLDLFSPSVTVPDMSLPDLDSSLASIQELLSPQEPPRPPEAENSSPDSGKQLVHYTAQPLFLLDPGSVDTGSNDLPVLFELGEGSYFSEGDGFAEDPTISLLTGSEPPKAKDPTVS
Method in brief: as §1

[4] = target: T2, SPIC (Homo sapiens, UniProt Q8N5J4 1-248); conditions: protein: recombinant; tags: N-terminal GST; dsDNA, one strand shown
T2 sequence: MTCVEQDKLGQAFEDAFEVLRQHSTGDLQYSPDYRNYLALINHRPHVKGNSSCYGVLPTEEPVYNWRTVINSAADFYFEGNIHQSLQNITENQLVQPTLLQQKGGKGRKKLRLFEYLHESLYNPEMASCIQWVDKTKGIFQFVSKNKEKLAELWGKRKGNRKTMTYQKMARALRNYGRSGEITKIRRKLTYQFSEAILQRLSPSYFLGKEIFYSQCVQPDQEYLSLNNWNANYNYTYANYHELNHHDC
Method in brief: as §1

[5] = target: ELF4 (Homo sapiens, UniProt Q99607 1-663); conditions: protein: recombinant; tags: N-terminal GST; dsDNA, one strand shown
Chain of ELF4 (Q99607 whole entry): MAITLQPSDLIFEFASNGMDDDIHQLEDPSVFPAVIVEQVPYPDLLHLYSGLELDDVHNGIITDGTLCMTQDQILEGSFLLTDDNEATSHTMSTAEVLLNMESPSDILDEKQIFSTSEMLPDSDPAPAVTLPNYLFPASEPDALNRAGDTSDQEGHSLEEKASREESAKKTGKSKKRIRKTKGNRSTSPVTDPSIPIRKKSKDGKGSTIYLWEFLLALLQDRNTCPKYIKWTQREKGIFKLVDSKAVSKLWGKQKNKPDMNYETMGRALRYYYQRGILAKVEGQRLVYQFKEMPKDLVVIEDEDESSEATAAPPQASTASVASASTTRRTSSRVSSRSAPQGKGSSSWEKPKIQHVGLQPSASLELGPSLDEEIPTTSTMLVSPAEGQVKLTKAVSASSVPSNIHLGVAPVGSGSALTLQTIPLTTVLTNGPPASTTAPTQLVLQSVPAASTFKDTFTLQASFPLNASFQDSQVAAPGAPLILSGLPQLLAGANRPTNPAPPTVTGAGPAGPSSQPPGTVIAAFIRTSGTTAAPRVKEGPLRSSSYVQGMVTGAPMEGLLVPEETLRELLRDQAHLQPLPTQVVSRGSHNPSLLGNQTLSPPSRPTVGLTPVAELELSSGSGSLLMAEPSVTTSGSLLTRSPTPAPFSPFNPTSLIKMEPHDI
Method in brief: as §1

[6] = target: T3, ELK4 (Homo sapiens, UniProt P28324-2 1-405); conditions: protein: recombinant; tags: N-terminal GST; dsDNA, one strand shown
T3 sequence: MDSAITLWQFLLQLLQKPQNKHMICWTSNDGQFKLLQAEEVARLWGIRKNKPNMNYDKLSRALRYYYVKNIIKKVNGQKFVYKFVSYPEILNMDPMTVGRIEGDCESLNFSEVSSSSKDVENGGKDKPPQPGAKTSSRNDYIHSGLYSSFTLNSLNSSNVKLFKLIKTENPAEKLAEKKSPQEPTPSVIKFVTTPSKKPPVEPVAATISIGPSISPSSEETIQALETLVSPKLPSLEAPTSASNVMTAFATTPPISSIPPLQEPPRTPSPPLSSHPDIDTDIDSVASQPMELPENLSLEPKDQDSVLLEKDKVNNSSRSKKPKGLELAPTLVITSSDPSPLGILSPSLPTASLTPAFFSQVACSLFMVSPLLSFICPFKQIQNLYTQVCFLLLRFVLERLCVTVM
Method in brief: as §1

[7] = target: T4, ETV2 (Homo sapiens, UniProt O00321 1-342); conditions: protein: recombinant; tags: N-terminal GST; dsDNA, one strand shown
T4 sequence: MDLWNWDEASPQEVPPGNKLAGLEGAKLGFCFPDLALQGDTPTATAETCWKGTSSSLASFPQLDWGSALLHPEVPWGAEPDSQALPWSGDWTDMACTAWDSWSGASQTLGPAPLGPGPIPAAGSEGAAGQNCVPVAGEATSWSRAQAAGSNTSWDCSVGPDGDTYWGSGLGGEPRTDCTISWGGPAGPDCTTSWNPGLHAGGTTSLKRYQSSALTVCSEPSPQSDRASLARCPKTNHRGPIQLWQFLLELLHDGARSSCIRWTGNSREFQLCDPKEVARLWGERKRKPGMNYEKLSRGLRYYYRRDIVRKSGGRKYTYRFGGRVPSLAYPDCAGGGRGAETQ
Method in brief: as §1

[8] = target: T5, ELF3 (Homo sapiens, UniProt P78545 1-371); conditions: protein: recombinant; tags: N-terminal GST; dsDNA, one strand shown
T5 sequence: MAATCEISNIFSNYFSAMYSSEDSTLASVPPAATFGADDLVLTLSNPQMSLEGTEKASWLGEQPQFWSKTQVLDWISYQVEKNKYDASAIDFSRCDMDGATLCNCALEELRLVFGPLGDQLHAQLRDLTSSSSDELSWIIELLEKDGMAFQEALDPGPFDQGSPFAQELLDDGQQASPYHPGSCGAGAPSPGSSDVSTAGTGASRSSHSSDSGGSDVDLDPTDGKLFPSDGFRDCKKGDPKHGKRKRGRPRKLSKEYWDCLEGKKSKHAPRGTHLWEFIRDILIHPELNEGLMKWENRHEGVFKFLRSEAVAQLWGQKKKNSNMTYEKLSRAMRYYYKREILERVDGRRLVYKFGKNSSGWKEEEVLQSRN
Method in brief: as §1

[9] = target: CRX (Homo sapiens, UniProt O43186 1-299); conditions: protein: recombinant; tags: N-terminal GST; dsDNA, one strand shown
Chain of CRX (O43186 whole entry): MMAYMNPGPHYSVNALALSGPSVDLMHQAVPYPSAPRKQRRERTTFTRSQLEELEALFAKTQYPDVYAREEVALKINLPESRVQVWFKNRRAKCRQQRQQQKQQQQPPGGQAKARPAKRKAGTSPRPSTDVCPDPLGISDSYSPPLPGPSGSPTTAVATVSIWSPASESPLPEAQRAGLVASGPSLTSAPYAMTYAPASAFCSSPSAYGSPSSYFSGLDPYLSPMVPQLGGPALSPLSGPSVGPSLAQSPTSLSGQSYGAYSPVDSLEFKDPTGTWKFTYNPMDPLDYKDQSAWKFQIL
Method in brief: as §1

[10] = target: ETV1 (Homo sapiens, UniProt P50549 1-477); conditions: protein: recombinant; tags: N-terminal GST; dsDNA, one strand shown
Chain of ETV1 (P50549 whole entry): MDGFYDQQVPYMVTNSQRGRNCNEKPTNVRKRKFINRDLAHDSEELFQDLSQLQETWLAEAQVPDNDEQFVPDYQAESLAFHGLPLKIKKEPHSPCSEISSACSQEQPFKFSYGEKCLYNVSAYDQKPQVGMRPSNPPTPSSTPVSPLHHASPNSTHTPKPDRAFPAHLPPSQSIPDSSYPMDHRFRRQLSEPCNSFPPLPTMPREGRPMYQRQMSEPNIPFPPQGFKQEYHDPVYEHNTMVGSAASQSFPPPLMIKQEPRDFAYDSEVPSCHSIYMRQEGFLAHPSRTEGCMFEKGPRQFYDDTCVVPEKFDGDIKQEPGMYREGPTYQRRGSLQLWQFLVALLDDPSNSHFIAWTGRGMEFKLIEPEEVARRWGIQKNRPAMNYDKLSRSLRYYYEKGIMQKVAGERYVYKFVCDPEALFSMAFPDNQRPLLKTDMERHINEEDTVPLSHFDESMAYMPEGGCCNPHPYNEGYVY
Method in brief: as §1

[11] = target: T6, ERF (Homo sapiens, UniProt P50548 1-548); conditions: protein: recombinant; tags: N-terminal GST; dsDNA, one strand shown
T6 sequence: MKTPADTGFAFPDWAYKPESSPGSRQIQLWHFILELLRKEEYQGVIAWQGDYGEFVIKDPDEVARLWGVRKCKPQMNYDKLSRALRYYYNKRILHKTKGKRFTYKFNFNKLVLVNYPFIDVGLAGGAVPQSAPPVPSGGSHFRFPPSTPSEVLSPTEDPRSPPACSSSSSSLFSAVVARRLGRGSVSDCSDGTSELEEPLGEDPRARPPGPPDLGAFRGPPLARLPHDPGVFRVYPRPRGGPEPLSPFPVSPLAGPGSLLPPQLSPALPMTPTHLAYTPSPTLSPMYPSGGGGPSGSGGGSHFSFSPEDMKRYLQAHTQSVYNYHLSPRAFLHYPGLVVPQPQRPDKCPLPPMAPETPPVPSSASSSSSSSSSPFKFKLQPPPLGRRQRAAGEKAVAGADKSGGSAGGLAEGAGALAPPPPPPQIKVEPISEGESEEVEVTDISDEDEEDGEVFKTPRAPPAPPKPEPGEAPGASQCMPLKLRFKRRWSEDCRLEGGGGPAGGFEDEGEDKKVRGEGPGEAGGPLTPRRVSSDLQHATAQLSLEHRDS
Method in brief: as §1

[12] = target: T7, ETV3L (Homo sapiens, UniProt Q6ZN32 1-361); conditions: protein: recombinant; tags: N-terminal GST; dsDNA, one strand shown
T7 sequence: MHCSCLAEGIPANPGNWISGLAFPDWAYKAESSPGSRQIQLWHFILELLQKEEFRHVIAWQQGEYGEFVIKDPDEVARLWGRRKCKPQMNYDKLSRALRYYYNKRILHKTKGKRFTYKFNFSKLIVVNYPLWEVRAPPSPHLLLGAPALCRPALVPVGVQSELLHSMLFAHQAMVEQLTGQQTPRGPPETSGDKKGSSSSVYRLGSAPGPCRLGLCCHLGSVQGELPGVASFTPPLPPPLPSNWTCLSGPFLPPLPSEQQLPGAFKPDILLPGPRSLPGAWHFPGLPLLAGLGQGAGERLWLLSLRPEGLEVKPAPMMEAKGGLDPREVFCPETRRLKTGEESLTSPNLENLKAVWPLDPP
Method in brief: as §1

[13] = target: T8, ETS2 (Homo sapiens, UniProt P15036 1-469); conditions: protein: recombinant; tags: N-terminal GST; dsDNA, one strand shown
T8 sequence: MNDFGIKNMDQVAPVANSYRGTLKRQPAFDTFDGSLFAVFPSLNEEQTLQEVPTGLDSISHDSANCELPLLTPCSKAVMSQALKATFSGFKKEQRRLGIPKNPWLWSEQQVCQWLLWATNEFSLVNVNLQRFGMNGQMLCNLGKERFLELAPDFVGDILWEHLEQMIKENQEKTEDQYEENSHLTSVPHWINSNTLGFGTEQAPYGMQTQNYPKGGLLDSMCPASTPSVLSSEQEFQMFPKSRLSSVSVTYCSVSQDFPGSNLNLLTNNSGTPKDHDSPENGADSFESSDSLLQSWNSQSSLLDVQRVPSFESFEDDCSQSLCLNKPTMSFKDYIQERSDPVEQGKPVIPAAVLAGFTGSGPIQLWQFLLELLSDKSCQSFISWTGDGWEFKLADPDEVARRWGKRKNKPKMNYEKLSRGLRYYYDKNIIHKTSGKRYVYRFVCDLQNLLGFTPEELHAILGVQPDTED
Method in brief: as §1

[14] = target: T9, SPDEF (Homo sapiens, UniProt O95238 1-335); conditions: protein: recombinant; tags: N-terminal GST; dsDNA, one strand shown
T9 sequence: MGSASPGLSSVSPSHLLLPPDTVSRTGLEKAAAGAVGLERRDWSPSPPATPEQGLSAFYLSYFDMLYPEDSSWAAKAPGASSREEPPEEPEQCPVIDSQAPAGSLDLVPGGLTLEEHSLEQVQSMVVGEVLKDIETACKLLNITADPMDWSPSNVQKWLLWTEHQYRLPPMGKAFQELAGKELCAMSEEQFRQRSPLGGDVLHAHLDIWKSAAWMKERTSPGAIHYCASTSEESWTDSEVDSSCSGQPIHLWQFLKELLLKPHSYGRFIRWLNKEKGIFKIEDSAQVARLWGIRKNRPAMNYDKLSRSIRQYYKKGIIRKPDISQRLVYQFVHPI
Method in brief: as §1

[15] = target: T10, ETV7 (Homo sapiens, UniProt Q9Y603 1-341); conditions: protein: recombinant; tags: N-terminal GST; dsDNA, one strand shown
T10 sequence: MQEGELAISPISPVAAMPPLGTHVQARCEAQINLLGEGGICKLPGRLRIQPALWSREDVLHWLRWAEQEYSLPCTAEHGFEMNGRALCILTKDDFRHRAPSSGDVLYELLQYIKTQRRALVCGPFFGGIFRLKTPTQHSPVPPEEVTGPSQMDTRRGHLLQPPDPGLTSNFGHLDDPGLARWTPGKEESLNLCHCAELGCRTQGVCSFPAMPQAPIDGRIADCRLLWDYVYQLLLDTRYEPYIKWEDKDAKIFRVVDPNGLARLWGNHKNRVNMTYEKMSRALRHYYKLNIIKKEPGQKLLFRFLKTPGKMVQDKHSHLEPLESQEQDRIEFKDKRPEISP
Method in brief: as §1

[16] = target: T11, ELF5 (Homo sapiens, UniProt Q9UKW6-2 1-255); conditions: protein: recombinant; tags: N-terminal GST; dsDNA, one strand shown
T11 sequence: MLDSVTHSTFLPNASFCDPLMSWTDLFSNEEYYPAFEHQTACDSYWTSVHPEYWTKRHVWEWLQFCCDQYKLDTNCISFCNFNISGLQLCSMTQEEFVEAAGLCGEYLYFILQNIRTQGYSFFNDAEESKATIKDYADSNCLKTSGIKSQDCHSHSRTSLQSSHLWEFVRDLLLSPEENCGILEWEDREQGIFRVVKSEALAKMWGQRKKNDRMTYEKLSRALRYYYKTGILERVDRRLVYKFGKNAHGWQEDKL
Method in brief: as §1

[17] = target: T12, ETV3 (Homo sapiens, UniProt P41162-2 1-143); conditions: protein: recombinant; tags: N-terminal GST; dsDNA, one strand shown
T12 sequence: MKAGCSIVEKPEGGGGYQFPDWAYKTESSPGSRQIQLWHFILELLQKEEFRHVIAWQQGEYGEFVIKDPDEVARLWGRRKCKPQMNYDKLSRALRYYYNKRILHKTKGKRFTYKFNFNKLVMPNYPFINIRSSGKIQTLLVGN
Method in brief: as §1

[18] = target: ETV6 (Homo sapiens, UniProt P41212 1-452); conditions: protein: recombinant; tags: N-terminal GST; dsDNA, one strand shown
Chain of ETV6 (P41212 whole entry): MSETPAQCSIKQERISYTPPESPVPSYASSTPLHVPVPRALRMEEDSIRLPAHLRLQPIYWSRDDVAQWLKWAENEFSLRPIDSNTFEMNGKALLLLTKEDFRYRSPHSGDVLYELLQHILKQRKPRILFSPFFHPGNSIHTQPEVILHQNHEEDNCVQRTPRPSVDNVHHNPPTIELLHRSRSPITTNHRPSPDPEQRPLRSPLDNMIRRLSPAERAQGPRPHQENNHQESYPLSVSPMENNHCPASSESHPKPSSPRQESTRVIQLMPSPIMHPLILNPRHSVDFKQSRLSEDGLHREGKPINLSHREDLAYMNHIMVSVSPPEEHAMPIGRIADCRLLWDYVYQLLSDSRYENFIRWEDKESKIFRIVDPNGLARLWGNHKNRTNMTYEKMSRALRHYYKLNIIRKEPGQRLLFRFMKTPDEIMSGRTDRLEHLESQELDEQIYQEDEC
Method in brief: as §1

Q: For CTTTAA, which binding signal [1] is on record?
A: 1.23 fold enrichment (6-mer frequency, TF over GST control)

Q: And the binding signal [2]?
A: 1.24 fold enrichment (6-mer frequency, TF over GST control)

Q: What about the binding signal [3] of the same sequence?
A: 1.58 fold enrichment (6-mer frequency, TF over GST control)

Q: And the binding signal [4]?
A: 1.36 fold enrichment (6-mer frequency, TF over GST control)

Q: What about the binding signal [5] of the same sequence?
A: 1.26 fold enrichment (6-mer frequency, TF over GST control)

Q: What about the binding signal [6] of the same sequence?
A: 1.28 fold enrichment (6-mer frequency, TF over GST control)

Q: And the binding signal [7]?
A: 1.27 fold enrichment (6-mer frequency, TF over GST control)

Q: And the binding signal [8]?
A: 1.39 fold enrichment (6-mer frequency, TF over GST control)

Q: And the binding signal [9]?
A: 2.25 fold enrichment (6-mer frequency, TF over GST control)

Q: And the binding signal [10]?
A: 1.3 fold enrichment (6-mer frequency, TF over GST control)

Q: What about the binding signal [11] of the same sequence?
A: 1.32 fold enrichment (6-mer frequency, TF over GST control)

Q: And the binding signal [12]?
A: 1.34 fold enrichment (6-mer frequency, TF over GST control)

Q: What about the binding signal [13] of the same sequence?
A: 1.33 fold enrichment (6-mer frequency, TF over GST control)

Q: What about the binding signal [14] of the same sequence?
A: 1.28 fold enrichment (6-mer frequency, TF over GST control)

Q: What about the binding signal [15] of the same sequence?
A: 1.2 fold enrichment (6-mer frequency, TF over GST control)

Q: And the binding signal [16]?
A: 1.32 fold enrichment (6-mer frequency, TF over GST control)

Q: What about the binding signal [17] of the same sequence?
A: 1.23 fold enrichment (6-mer frequency, TF over GST control)

Q: And the binding signal [18]?
A: 1.23 fold enrichment (6-mer frequency, TF over GST control)
